Only some compounds are listed: those with a hit (about 19% of all), similar ones and a draw of the others.
uPA surface inh: blocks generation of uPA at the cell surface; cell surface uPA generation assay, qHTS; Potency, µM (highest dose often 38.3 µM), hits mostly inhibitors; actives 0.31% (n = 330,000); AID 540303; active = well fitted inhibition curve with a large enough effect; inconclusive = small, poorly fitted or top-dose-only effect; inactive = no such curve, though single readings can be large or run the other way; tested in mouse RAW 264.7 cells; note: nearly all actives have a fitted effect of over 55% in size
TDP1 cell noCPT: qHTS for Inhibitors of human tyrosyl-DNA phosphodiesterase 1 (TDP1): qHTS in cells in absence of CPT; DT40 Tdp1-/- hTDP1 cells, no CPT, ATP luminescence, 48 h; Potency, µM (top dose mostly 46.2 µM), usual class: inhibitors; actives 15% (n = 420,000); AID 686978, 2013; note: nearly all actives have a fitted effect of over 55% in size
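Stably hTDP1-transfected Tdp1-null chicken DT40 cells were treated with library compounds minus camptothecin and grown for at least 48 hr at 37 °C, after which cellular ATP was quantified by luminescence.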
HT1080-NT tox: kills 2HG-producing HT-1080-NT fibrosarcoma cells | Potency, µM (top dose mostly 46.1 µM), hits mostly cytotoxic | actives 1.6% (n = 360,000) | HT-1080-NT fibrosarcoma viability, CellTiter-Glo ATP luminescence, 48 h;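 note: NT is the 2HG producing partner of a matched IDH1 knockdown line; nearly all actives have a fitted effect of over 55% in size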
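750 cells/well, RPMI + 5% FBS; 2 h settle, compound pin-transfer, 48 h at 37 degrees C. CellTiter-Glo 10 min RT, luminescence. Normalized to DMSO and media-only wells.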
HT1080 IDH1KD tx: kills HT-1080 cells with IDH1 knockdown. HT-1080 IDH1 knockdown viability, ATP luminescence, 48 h. Potency, µM (series often up to 46.1 µM), actives largely listed as cytotoxic. actives 2% (n = 360,000)
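IDH1KD HT-1080 cells, 750/well, RPMI + 5% FBS; compound pinned after 2 h settling; 48 h, 37 °C; CellTiter-Glo luminescence; % activity normalised to DMSO and no-cell wells; curves fitted, classed by r2 and efficacy.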
IL-1B inflam inh: blocks inflammasome-driven IL-1 beta release. THP-1 LPS/ATP IL-1B secretion, AlphaLISA, 16 h; active compounds read low. activity change, % at 57.5 µM. actives 4.7% (n = 360,000); in the data active = activity change below about -50%; inconclusive = mostly about -30% to -49%
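Secreted IL-1B measured by AlphaLISA bead assay after 16 h compound exposure of THP-1 cells; compounds (final up to 57.5 uM) added 1 h before LPS (250 ng/mL) and ATP (1.25 mM) stimulation; lower signal means less secretion.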
DT40 TDP1 CPT: growth inhibition of DT40 Tdp1-/-;hTDP1 cells with camptothecin (screen for TDP1 inhibitors); Potency, µM (series often up to 46.2 µM), actives largely listed as inhibitors; chicken DT40 Tdp1-/-;hTDP1 cells + 20 nM CPT, ATP luminescence, 48 h; AID 686979; actives 12% (n = 420,000); note: nearly all actives have a fitted effect of over 55% in size
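Chicken DT40 Tdp1-/- cells stably complemented with human TDP1 were seeded at 400 cells/well in medium containing 20 nM camptothecin, exposed to pin-transferred compounds, and grown at 37 °C for at least 48 hr. Viability was read as ATP luminescence.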
A number is an active result; – = inactive; ? = inconclusive; · = not tested or not shown; [ ] = remark or other dose. Unless noted, calls come from the whole dose curve; as a rule, active = well fitted curve in the direction sought with a large enough effect; inconclusive = small, poorly fitted or top-dose-only effect, or another doubt; inactive = no such curve, though single readings can be large; an effect the other way counts as inactive or inconclusive.

SMILES | uPA surface inh | TDP1 cell noCPT | HT1080-NT tox | HT1080 IDH1KD tx | IL-1B inflam inh | DT40 TDP1 CPT
CCOC(=O)c1ccc(N2C(=O)c3n[nH]c(-c4cccs4)c3C2c2ccc(OCC)cc2)cc1 (stereo not drawn) | · | 12µM | · | · | · | 29µM
CCc1ccc(-c2nc(CS(=O)CC(=O)NCCN3CCCCCC3)c(C)o2)cc1 (stereo not drawn) | – | ? | ? | ? | -56 | ?
CO[C@@H]1CN(C)C(=O)c2cc(NS(=O)(=O)c3ccc(C)cc3)ccc2OC[C@H](C)N(Cc2nccs2)C[C@H]1C | · | ? | – | – | – | ?
c1csc(CNc2nc3ccccc3n2CCN2CCOCC2)c1 | – | – | – | – | – | –
CCCCSc1nc2ccc(Nc3nc(N4CCOCC4)nc(N4CCOCC4)n3)cc2s1 | – | 21µM | ? | ? | ? | ?
CCOC(=O)N1CCN(C(=O)CSc2ccc(-c3ccccc3OC)nn2)CC1 | – | ? | – | – | – | –
COc1ccc(N2CCN(S(=O)(=O)CCNC(=O)/C=C/c3ccc4c(c3)OCO4)CC2)cc1 | – | ? | – | – | – | –
CCCCCCCn1c2c(c(=N)c3ccccc31)CCC2 | – | 0.581µM | ? | 11.6µM | ? | 0.517µM
Cc1ccc(C(C(=O)NC2CCCCC2)N(Cc2ccccc2)C(=O)Cc2c[nH]c3ccccc23)o1 (stereo not drawn) | – | ? | – | – | ? | ?
S=c1[nH]nc(-c2ccc3ccccc3n2)n1-c1cc(Cl)cc(Cl)c1 | – | 16.4µM | – | – | – | ?
C=CCNCc1cccn1-c1sc2c(c1C#N)CCCC2 | – | 21µM | – | ? | – | 21µM
CC1C(=O)N2CCCc3cc(NC(=O)c4ccccc4Br)cc1c32 (stereo not drawn) | ? | – | – | – | – | –
O=C(NC1CCCCCC1)c1ccc2c(c1)sc1nc(-c3ccc(F)cc3)cn12 | · | 6.5µM | · | · | · | ?
Cc1ccc(C(=O)c2ccccc2C(=O)OCC(=O)N2CCCC2)cc1 | – | – | – | – | – | –
O=C(c1csc2c1CCCC2)N1CCN(c2cccc(C(F)(F)F)c2)CC1 | – | 15µM | – | – | – | ?
O=C(Nc1ccc(Cc2ccncc2)cc1)c1ccc(Cl)c([N+](=O)[O-])c1 | – | 18µM | – | –[9.24 µM] | -73 | 16µM
O=C1NC2c3ccccc3CC2O1 (stereo not drawn) | – | – | – | – | – | –
Cc1ccc(Nc2nc(-c3ccc(O)c(O)c3)cs2)nc1 | – | 1.3µM | ? | 23µM | -77 | 1µM
O=C1CCCCc2sc(Br)c([N+](=O)[O-])c2N1 | – | 12µM | ? | ? | -105 | 12µM
CCOc1cc(C(=O)Nc2cc3c(cc2N2CCCC2)n(C)c(=O)c(=O)n3C)cc(OCC)c1OCC | · | – | · | · | · | –
Cc1cccc(S(=O)(=O)NCCc2ccccc2)c1 | · | – | – | – | – | –
CC(NC(=O)CCc1ccccc1)c1cc2c(cc1Cl)OCCO2 (stereo not drawn) | – | ? | – | – | – | 15µM
Cc1ccc(-n2cc(CN3CCNC(=O)CC3)c(-c3ccc(F)cc3)n2)cc1 | – | ? | – | – | · | ?
CCCCc1c(-c2cccc(OC)c2)ncn1CCc1ccccc1OC | · | 18.4µM | 20.6µM | 25.9µM | -95.6 | 14.6µM
CCCCC(=O)Nc1cccc(-c2nnc(-c3ccccc3)o2)c1 | · | 23µM | ? | ? | ? | 23µM
SMILES | uPA surface inh | TDP1 cell noCPT | HT1080-NT tox | HT1080 IDH1KD tx | IL-1B inflam inh | DT40 TDP1 CPT
CCN1CCN(c2ncnc3scc(-c4ccc(OC)cc4)c23)CC1 | – | – | – | – | – | –
COc1ccccc1OCCNc1nc2c(c(=O)n(C)c(=O)n2C)n1C | – | 18µM | – | – | – | 29µM
Cc1cc(C)cc(C(=O)NCC(c2ccc(N(C)C)cc2)N2CCCC2)c1 (stereo not drawn) | · | 16µM | · | · | · | 15µM
Cc1ccc(Nc2c(-c3ccc(C)s3)nc3cccc(C)n23)cc1 | · | 12.6µM | – | – | · | 12.6µM
CC(C)(C)C1CCc2onc(C(=O)Nc3ccc4c(c3)OCO4)c2C1 (stereo not drawn) | – | ? | ? | 13µM | – | –
CCCc1ccc(S(=O)(=O)N2CCN(C(=O)CN3C(=O)NC(C)(C4CC4)C3=O)CC2)cc1 (stereo not drawn) | · | – | – | – | – | –
COc1ccc(-c2noc(CCC(=O)N3CCN(c4ccc(C(F)(F)F)cc4)CC3)n2)cc1 | – | ? | – | – | – | ?
O=C(CCN1C(=O)/C(=C\c2ccccc2F)SC1=S)N1CCCCC1 | – | 2.91µM | – | – | ? | 3.66µM
COc1ccc(NC(=O)c2cc3c(=O)n(C)c4ccccc4c3n2C)cc1OC | ? | ? | – | – | · | ?
CC1CN(C(=S)NC(=O)c2ccc(Cl)cc2)CC(C)O1 (stereo not drawn) | – | ? | – | – | – | ?
C[C@H]1CN([C@@H](C)CO)C(=O)CCCn2nncc2CO[C@H]1CN(C)C(=O)Cc1ccccc1 | · | – | – | – | – | –
COc1cc(C(=O)Nc2ccc(S(=O)(=O)N3CCOCC3)cc2)c([N+](=O)[O-])cc1OC | – | – | – | – | – | –
COc1ccccc1CN1CCN(C(CC(C)C)c2nnnn2Cc2cccs2)CC1 (stereo not drawn) | – | ? | – | – | ? | 18µM
COC(=O)C1(c2ccccc2)NC(c2ccc(O)cc2)C2C(=O)N(c3ccc4c(c3)OCO4)C(=O)C21 (stereo not drawn) | – | – | – | – | – | –
Cc1ccn(-c2ccc(NC(=O)c3cccs3)cc2)n1 | – | 12µM | ? | ? | – | ?
COc1cc(C#N)c(NC(=S)N2CCN(C(=O)c3ccco3)CC2)cc1OC | · | – | – | – | – | –
CCOC(=O)c1c(C)[nH]c(C2=NNC(=NC3CC3)SC2)c1C | – | ? | – | – | -50.4 | ?
CCC(C)c1ccc(NC(=S)N2CCN(C(=O)C3CCCO3)CC2)cc1 (stereo not drawn) | – | – | – | – | – | –
Cc1ccccc1CNC(=O)C(C)n1nc(C)n2c(cc3occc32)c1=O (stereo not drawn) | · | – | · | · | · | –
COc1ccccc1C(=O)OCc1cc(=O)n2c(C)csc2n1 | · | – | · | · | · | –
CC1C(=O)N(Cc2ccc(F)cc2)c2ccccc2N1C(=O)c1c(F)cccc1F (stereo not drawn) | – | ? | – | – | – | 16µM
COc1ccc(C(O)c2nc(-c3cnc4ccccc4c3)cs2)cc1 (stereo not drawn) | · | 15µM | – | – | – | ?
O=C(Nc1ccccc1)c1nc[nH]c1C(=O)NCCCCNC(=O)c1[nH]cnc1C(=O)Nc1ccccc1 | – | 11.6µM | – | – | – | 6.51µM
CCOc1ccc(CCNC(=O)c2cnc3sc(N4CCCCCC4)nn3c2=O)cc1 | · | 18.4µM | · | · | · | 18.4µM
O=C(/C=C/c1ccc(F)cc1)N1CCN(Cc2ccccc2)CC1 | – | ? | – | – | – | ?
COc1cc(CC(=O)Nc2ccc3c(c2)CCC3)cc(OC)c1OC | – | 12µM | – | – | – | 9.2µM
COC(=O)c1ccc(C23CC4(C2)[C@H](CN(Cc2ccc(-c5ccccc5)cc2)[C@@H]4c2ccccc2)C3c2ccc(C(F)(F)F)cc2)cc1 (stereo partly drawn) | – | ? | – | – | – | ?
CN=CC1=C(O)c2ccccc2C1=O | – | – | – | – | – | –
COc1ccc(S(=O)(=O)n2nc(-c3ccc(Cl)cc3)cc2N)cc1 | – | ? | 18µM | 18µM | – | ?

Screens deposited in PubChem BioAssay by National Center for Advancing Translational Sciences (NCATS).
